Screening results (PubChem BioAssay)
The sample as a whole holds a higher share of hits than the screen did.
DUX4 txn inh = blocks DUX4-driven transcriptional activation | 293T-iDUX4 ZSCAN4-Gaussia luciferase reporter, 24 h; stronger effect = lower value | activity change, negative = inhibition, % (no concentration beside the values) | 37,000 tested, 0.8% active | AID 1224904;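 active = mean inhibition of at least 10% in the main channel, exceeding the control channel by a set limit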;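 also: 0% = median of neutral control wells and -100% = median of positive control wells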
* = called active by the depositor; ! = not confirmed by another sample.

Results for COc1ccc2c3c(n(C)c2c1)[C@@H](CO)N(C)CC31CN(C(=O)c2ccccc2F)C1 ?
DUX4 txn inh: -35*

What do the screens show for `CCCNC(=O)C[C@H]1C[C@@H]2c3cc(NS(=O)(=O)c4ccc(F)cc4)ccc3O[C@@H]2[C@@H](CO)O1`?
DUX4 txn inh: 7

What do the screens show for `COc1ccc(S(=O)(=O)Nc2ccc3c(c2)C(=O)N([C@@H](C)CO)C[C@@H](C)[C@@H](CN(C)C(=O)Nc2cccc4ccccc24)OCCCC[C@H](C)O3)cc1`?
DUX4 txn inh: 0

What do the screens show for `CN(C)C(=O)c1cccc(-c2ccc(C3[C@@H]4CN(Cc5ccccc5F)C[C@H]3N4)cc2)c1` (some centres not stated)?
DUX4 txn inh: -18*!

What do the screens show for `CN(C)C(=O)c1cccc(-c2ccc(C3[C@H]4CNC[C@@H]3N4Cc3ccc4c(c3)OCO4)cc2)c1` (some centres not stated)?
DUX4 txn inh: 8

How did OC[C@@H]1Nc2ccc(C#Cc3cccc(F)c3)cc2[C@H]2NCC[C@@H]12 do in these assays?
DUX4 txn inh: 7

What do the screens show for `O=C(Nc1nccs1)[C@H]1[C@H](CO)[C@H]2Cn3c(ccc(-c4cccnc4)c3=O)[C@H]2N1CC1CC1`?
DUX4 txn inh: -3

What do the screens show for `C[C@@H]1CN([C@@H](C)CO)C(=O)c2c(c3ccccc3n2C)-c2ccccc2CO[C@H]1CN(C)Cc1cccc2c1OCCCO2`?
DUX4 txn inh: -31*

What do the screens show for `O=S(=O)(c1ccccc1)N1CCCCN2[C@H](C1)[C@H](c1ccc(C#CC3CCCC3)cc1)[C@@H]2CO`?
DUX4 txn inh: -26*

What do the screens show for `CC(C)CC#Cc1ccc([C@H]2[C@H]3CN(C(=O)c4cccc(F)c4)CC(=O)N3[C@H]2CO)cc1`?
DUX4 txn inh: -4

How did CO[C@@H](CN(C)C(=O)c1ccccc1F)[C@H](C)CN([C@H](C)CO)S(=O)(=O)c1ccc(C)cc1 do in these assays?
DUX4 txn inh: 0

How did COc1cccc(CN2[C@@H]3CNC[C@H]2C3c2ccc(-c3ccc(C#N)cc3)cc2)c1 (some centres not stated) do in these assays?
DUX4 txn inh: 4

Results for C[C@@H]1CN([C@@H](C)CO)C(=O)c2cc(NS(=O)(=O)c3cn(C)cn3)ccc2O[C@@H](C)CCCCO[C@@H]1CN(C)S(=O)(=O)c1ccc(Cl)cc1 ?
DUX4 txn inh: 2

What do the screens show for `COc1cccc(C#Cc2ccc3c(c2)[C@H]2[C@H](CCN2C(=O)c2ccc(F)cc2)[C@H](CO)N3)c1`?
DUX4 txn inh: -9

Results for O=C(C[C@H]1C[C@H]2c3cc(NC(=O)Nc4ccc(C(F)(F)F)cc4)ccc3O[C@H]2[C@@H](CO)O1)NCc1ccc(Cl)cc1 ?
DUX4 txn inh: -4

How did COc1ccccc1CNC(=O)C[C@@H]1CC[C@@H]2[C@H](COC[C@@H](O)CN2C(=O)Nc2ccc(F)cc2)O1 do in these assays?
DUX4 txn inh: 7

What do the screens show for `O=C(c1ccncc1)N1CC2(C1)[C@@H](c1ccccc1)[C@@H](CO)N2CC1CCCC1`?
DUX4 txn inh: -28*

How did C[C@H]1CCCCO[C@H](CN(C)C(=O)c2ccccc2)[C@@H](C)CN([C@@H](C)CO)C(=O)c2cc(NS(=O)(=O)c3ccc(F)cc3)ccc2O1 do in these assays?
DUX4 txn inh: -1

What do the screens show for `COc1ccc(C#Cc2ccc3c(c2)[C@@H]2[C@@H](CCN2C(=O)c2ccccc2F)[C@H](CO)N3C)cc1`?
DUX4 txn inh: 4

How did COc1cccc(CN2[C@@H](CO)[C@@H](c3ccccc3)C23CN(C(=O)C2CC2)C3)c1 do in these assays?
DUX4 txn inh: -2

Results for O=C(C[C@H]1C[C@H]2c3cc(NC(=O)Nc4ccc(C(F)(F)F)cc4)ccc3O[C@H]2[C@H](CO)O1)NCc1ccc2c(c1)OCO2 ?
DUX4 txn inh: -6

How did Cc1cccc(S(=O)(=O)N2CCCCN3[C@@H](CO)[C@H](c4ccc(-c5ccncc5)cc4)[C@@H]3C2)c1 do in these assays?
DUX4 txn inh: -5

What do the screens show for `CCC(=O)N1[C@@H](CO)[C@@H]2c3ccccc3N(C(=O)Nc3cccc(Cl)c3)C[C@@H]21`?
DUX4 txn inh: -3

How did CC(C)NC(=O)N1CC[C@H]2[C@@H]1c1cc(C#Cc3cccnc3)ccc1N(C)[C@H]2CO do in these assays?
DUX4 txn inh: 5

How did O=C(C[C@@H]1C=C[C@@H](NC(=O)CC2CC2)[C@H](CO)O1)NCC(F)(F)F do in these assays?
DUX4 txn inh: -1

How did Cc1cccc(-c2ccc([C@@H]3[C@H](CO)N4CCCCN(S(=O)(=O)c5ccccc5F)C[C@@H]34)cc2)c1 do in these assays?
DUX4 txn inh: -5

How did O=C(Cc1ccccc1)N1CC[C@H]2[C@H](CO)Nc3ccc(C#Cc4cccc(F)c4)cc3[C@H]21 do in these assays?
DUX4 txn inh: -4

How did O=C(c1ccccc1)N1CC2(C1)[C@@H](c1ccccc1)[C@@H](CO)N2C(=O)CC1CC1 do in these assays?
DUX4 txn inh: 3

How did CN1C(=O)c2cc(NC(=O)c3cccc(C(F)(F)F)c3)ccc2OC[C@@H]2O[C@H](CC(=O)O)CC[C@@H]21 do in these assays?
DUX4 txn inh: 0

How did O=C(NC1CCCC1)N1CC(=O)N2[C@H](CO)[C@H](c3ccc(-c4ccccc4)cc3)[C@@H]2C1 do in these assays?
DUX4 txn inh: -3

How did OC[C@H]1[C@H](c2ccc(C#Cc3ccccc3F)cc2)[C@@H]2CN(CC3CCOCC3)CCCCN12 do in these assays?
DUX4 txn inh: -13*

Results for CCC(=O)N1[C@@H]2Cn3c(cccc3=O)[C@H]1[C@@H](C(=O)NC1CCC1)[C@@H]2CO ?
DUX4 txn inh: -3

What do the screens show for `C[C@@H]1CN([C@@H](C)CO)C(=O)c2ccccc2-c2ccccc2CO[C@H]1CN(C)Cc1ccccc1C(F)(F)F`?
DUX4 txn inh: -7

What do the screens show for `O=C(C1CC1)N1CC2(C1)[C@@H](c1ccccc1)[C@@H](CO)N2C(=O)c1cccnc1`?
DUX4 txn inh: 10

What do the screens show for `COc1ccc2c3c([nH]c2c1)[C@H](CO)N(CC1CC1)CC31CN(C(=O)NC2CCCC2)C1`?
DUX4 txn inh: 6

How did O=C(C[C@H]1C[C@H]2c3cc(NC(=O)Cc4ccncc4)ccc3O[C@H]2[C@H](CO)O1)NCc1ccc(-c2ccccc2)cc1 do in these assays?
DUX4 txn inh: -68*

How did O=S(=O)(c1ccccc1)N1CCCCN2[C@H](CO)[C@@H](c3ccc(-c4ccccc4)cc3)[C@@H]2C1 do in these assays?
DUX4 txn inh: -5

Results for O=C(c1ccccc1F)N1CC2(C1)[C@H](c1ccccc1)[C@@H](CO)N2CC1CCOCC1 ?
DUX4 txn inh: 10

What do the screens show for `O=S(=O)(c1ccc(-c2ccccc2)cc1)N1[C@@H]2CNC[C@H]1C2c1ccc(-c2ccccc2)cc1` (some centres not stated)?
DUX4 txn inh: 9

What do the screens show for `Cc1cccc(-c2ccc(C3[C@H]4CNC[C@@H]3N4Cc3cccc(F)c3)cc2)c1` (some centres not stated)?
DUX4 txn inh: 8

Results for C[C@@H]1CN([C@@H](C)CO)S(=O)(=O)c2ccc(C#Cc3ccccc3F)cc2O[C@H]1CN(C)CC1CCOCC1 ?
DUX4 txn inh: -2

What do the screens show for `COc1cccc(-c2ccc(C3[C@@H]4CN(S(=O)(=O)c5cn(C)cn5)C[C@H]3N4)cc2)c1` (some centres not stated)?
DUX4 txn inh: -34*!

What do the screens show for `CO[C@H](CN(C)C(=O)Nc1ccc(C(F)(F)F)cc1)[C@H](C)CN(Cc1ccccc1Cl)[C@@H](C)CO`?
DUX4 txn inh: -2

Results for CCCNC(=O)[C@H]1[C@H](CO)[C@H]2Cn3c(ccc(-c4ccccc4F)c3=O)[C@H]2N1C ?
DUX4 txn inh: 9

Results for O=C(NCC1CC1)[C@@H]1N[C@@H]2c3ccc(-c4ccccc4F)c(=O)n3C[C@@H]2[C@H]1CO ?
DUX4 txn inh: 4

Results for C[C@@H]1CN([C@H](C)CO)C(=O)c2c(c3ccccc3n2C)-c2ccccc2CO[C@H]1CN(C)Cc1cccc(F)c1 ?
DUX4 txn inh: -35*
